From PubChem BioAssay (NCATS) come the findings set out here.

Experiment [1] has as its target Lysosomal acid glucosylceramidase (Homo sapiens) (UniProt P04062). Briefly: Glucocerebrosidase-p2 (AID 348; in the data active = potency below about 10 µM; note: potency is the fitted concentration of half-maximal effect). As to conditions: purified GBA, blue fluorogenic substrate, 40 min. The essentials: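 Normal human glucocerebrosidase (0.2 nM) with blue fluorogenic substrate (80 uM final) in citrate/phosphate pH 5.9 with 10mM sodium taurocholate, 0.01% tween-20; 40 min RT, NaOH/glycine stop; fluorescence Ex 365/Em 440; AC50 from a titration from 0.6 nM upwards.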

Experiment [2] is described as follows: AP1 Signaling Pathway (AID 357).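 Note: ME-180 reporter cells stimulated with EGF at its EC50 level; % is set by controls: 0 for no effect and ±100 for the full control effect.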 As to conditions: ME-180 AP-1-bla reporter, EGF-induced, beta-lactamase ratio, 5 h; at 7.69 µM (top of the series) unless noted. The essentials:
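Beta-lactamase reporter under AP-1 response element, ME-180 background. Stimulus: EC50 EGF. Compound exposure 5 h, 37 °C. Detection: CCF4, 2.5 h RT, 460/530 nm. Values: AC50 from titration.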

In experiment [3] the target is Cytochrome P450 1A2 (Homo sapiens) (UniProt P05177). The experiment in a line: p450-cyp1a2 (AID 410; calls by dose curve; note: potency is the fitted concentration of half-maximal effect). The essentials: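 Read-out is luminescence from luciferin produced by CYP1A2 demethylation of Luciferin-ME (100uM, at Km). Detection reagent stopped the 60 min NADPH-dependent reaction; signals were normalized to 57 uM furafylline.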
Sequence of Cytochrome P450 1A2 (Homo sapiens) (P05177 whole entry, looked up): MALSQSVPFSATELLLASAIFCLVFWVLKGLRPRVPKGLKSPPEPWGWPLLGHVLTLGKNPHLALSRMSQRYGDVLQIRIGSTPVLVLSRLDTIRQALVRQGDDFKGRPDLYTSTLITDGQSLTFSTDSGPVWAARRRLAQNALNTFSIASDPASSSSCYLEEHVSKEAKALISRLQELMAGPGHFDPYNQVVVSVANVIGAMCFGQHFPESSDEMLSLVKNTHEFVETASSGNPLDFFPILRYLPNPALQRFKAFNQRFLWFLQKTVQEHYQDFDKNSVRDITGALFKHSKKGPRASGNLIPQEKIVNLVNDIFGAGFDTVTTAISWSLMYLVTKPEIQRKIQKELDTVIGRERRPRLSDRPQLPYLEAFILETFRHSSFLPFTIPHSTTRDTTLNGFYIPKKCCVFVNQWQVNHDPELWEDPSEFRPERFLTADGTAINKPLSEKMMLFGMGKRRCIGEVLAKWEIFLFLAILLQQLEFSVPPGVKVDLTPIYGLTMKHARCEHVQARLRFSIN
The nature of experiment [4]: NFAT Signaling Pathway (AID 444).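 Note: carbachol stimulus at about its EC50 of 1 µM final; % is set by controls: 0 for no effect and ±100 for the full control effect.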 To be noted: Jurkat NFAT-bla M1, carbachol, beta-lactamase ratio, 5 h; at 7.69 µM (top of the series) unless noted. The essentials:
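Read-out: CCF4 FRET ratio (460 nm/530 nm) after 1 h RT dye loading, used for %activity and AC50 from titration series. Cells: Jurkat NFAT-β-lactamase/M1 line, treated with compound plus 1 uM carbachol for 5 h, 37 °C.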

The nature of experiment [5]: Stat Signaling Pathway (AID 446).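 Note: ME-180 cervical cancer cells given 40 pM IL-6 alongside compound; SIE-controlled beta-lactamase reporter measured as 460/530 nm FRET emission ratio; % is set by controls: 0 for no effect and ±100 for the full control effect.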 As to conditions: ME-180 (cervical carcinoma) SIE beta-lactamase reporter, IL-6 stimulated, 5 h; at 7.69 µM (top of the series) unless noted. The essentials:
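Overnight-plated ME-180 cells bearing a STAT Inducible Element beta-lactamase reporter; 5 h co-exposure to compound and 40 pM IL-6; values normalized to 300 pM IL-6 and 125 nM JAK inhibitor controls.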

Experiment [6] deals with Glucocorticoid receptor (Homo sapiens) (UniProt P04150). The experiment in a line: GR-GFP Redistribution (AID 450;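 active = compounds whose dose series gives a full or clear partial fitted curve of increased nuclear translocation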; note: potency is the fitted concentration of half-maximal effect). As to conditions: U2OS GR-GFP nuclear translocation, laser cytometry, 2 h.
Sequence of Glucocorticoid receptor (Homo sapiens) (P04150 whole entry, looked up): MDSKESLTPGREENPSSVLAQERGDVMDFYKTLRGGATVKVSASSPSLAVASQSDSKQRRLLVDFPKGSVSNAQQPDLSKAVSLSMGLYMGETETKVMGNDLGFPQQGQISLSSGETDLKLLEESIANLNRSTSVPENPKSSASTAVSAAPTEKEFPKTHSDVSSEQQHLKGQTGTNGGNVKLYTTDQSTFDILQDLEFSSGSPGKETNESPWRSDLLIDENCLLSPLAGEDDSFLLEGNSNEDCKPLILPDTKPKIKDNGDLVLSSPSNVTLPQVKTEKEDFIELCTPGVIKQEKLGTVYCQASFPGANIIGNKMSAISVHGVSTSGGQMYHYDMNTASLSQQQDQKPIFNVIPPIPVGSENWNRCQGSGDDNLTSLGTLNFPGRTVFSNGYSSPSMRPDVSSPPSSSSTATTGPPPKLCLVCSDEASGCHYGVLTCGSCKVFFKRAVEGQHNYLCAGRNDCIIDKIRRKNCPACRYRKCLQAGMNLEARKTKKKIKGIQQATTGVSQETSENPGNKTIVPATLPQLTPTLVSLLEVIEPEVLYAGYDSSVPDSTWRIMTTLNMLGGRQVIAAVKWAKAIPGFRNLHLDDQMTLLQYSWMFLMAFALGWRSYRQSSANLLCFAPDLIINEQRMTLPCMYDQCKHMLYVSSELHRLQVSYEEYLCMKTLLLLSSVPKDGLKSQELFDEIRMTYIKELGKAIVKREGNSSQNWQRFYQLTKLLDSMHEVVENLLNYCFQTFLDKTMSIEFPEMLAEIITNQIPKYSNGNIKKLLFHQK
For experiment [7] the target is unchanged. Briefly: GR-EFC Redistribution (AID 451; calls by dose curve; note: potency is the fitted concentration of half-maximal effect). As to conditions: CHO-K1 GR-EFC translocation, beta-gal luminescence, 2 h. The essentials:
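Translocation of GR-ED fusion to nuclear EA restores b-gal, read by luminescence after 1 h room-temperature detection. Engineered CHO-K1 biosensor cells, 1,000/well, exposed 2 h at 37 C to titrations up to 46 uM final.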

Experiment [8] concerns the target Mitogen-activated protein kinase 10 (Mus musculus) (UniProt Q61831). Briefly: JNK3 AlphaScreen Assay (AID 530).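 Note: kinase came from lysate of stimulated human HepG2 cells; signal reports phosphorylation of biotinylated GST-cJun 1-79 at Ser73 with 10 µM ATP; % is set by controls: 0 for no effect and ±100 for the full control effect.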 The essentials:
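Kinase buffer: 20 mM Tris-HCl pH 7.6, 10 mM MgCl2, 1 mM DTT, 0.1 mM Na3VO4, 0.01% Tween-20; ATP 10 uM. Substrate biotin-GST-cJun(1-79), enzyme from activated HepG2 lysates. Detection by Ser73 phospho-antibody AlphaScreen.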
Background: Bead proximity is the source of the signal in Alpha formats.

For experiment [9], the target named is 3',5'-cyclic-AMP phosphodiesterase 4B (Homo sapiens) (UniProt Q07343). Briefly: qHTS Assay for Inhibitors of PDE-IV (AID 607; active = well fitted activation curve with a large enough effect in the main read-out, with a control signal flat, not every such curve was filed as active; note: % of control where 0% means no effect). The essentials: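 Live HEK293 cells with a modified cyclic nucleotide-gated (CNG) channel report intracellular cAMP via membrane-potential dye fluorescence (ex 535/em 590 nm). Endogenous PDE-IV was targeted. Compounds were tested at up to 22.9 uM final; RO 20-1724 100 uM served as control.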
Sequence of 3',5'-cyclic-AMP phosphodiesterase 4B (Homo sapiens) (Q07343 whole entry, looked up): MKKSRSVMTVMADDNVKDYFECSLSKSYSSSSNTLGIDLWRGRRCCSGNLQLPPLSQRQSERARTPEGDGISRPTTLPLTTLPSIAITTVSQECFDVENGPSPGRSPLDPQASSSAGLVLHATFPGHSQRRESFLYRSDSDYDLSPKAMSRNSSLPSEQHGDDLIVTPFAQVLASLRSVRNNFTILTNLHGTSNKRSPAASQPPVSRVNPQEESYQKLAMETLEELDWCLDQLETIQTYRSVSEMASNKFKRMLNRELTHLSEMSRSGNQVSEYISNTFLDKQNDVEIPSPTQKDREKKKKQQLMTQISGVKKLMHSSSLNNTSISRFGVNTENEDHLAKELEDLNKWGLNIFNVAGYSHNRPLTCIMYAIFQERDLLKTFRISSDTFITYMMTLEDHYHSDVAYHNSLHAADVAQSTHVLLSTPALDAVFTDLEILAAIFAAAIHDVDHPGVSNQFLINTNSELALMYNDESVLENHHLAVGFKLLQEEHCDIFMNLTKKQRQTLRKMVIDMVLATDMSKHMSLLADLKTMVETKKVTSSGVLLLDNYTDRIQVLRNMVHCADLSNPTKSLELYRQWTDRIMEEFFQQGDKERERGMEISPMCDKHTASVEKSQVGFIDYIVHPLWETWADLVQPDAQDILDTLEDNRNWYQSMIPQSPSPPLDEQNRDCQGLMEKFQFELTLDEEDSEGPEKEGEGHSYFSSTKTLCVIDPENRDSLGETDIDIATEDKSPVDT

Experiment [10] deals with Cytochrome P450 3A4 (Homo sapiens) (UniProt P08684). The experiment in a line: qHTS Assay for Activators of Cytochrome P450 3A4 (AID 885; active = well fitted curve in the direction sought with a large enough effect; an effect the other way counts as inactive or inconclusive; note: nearly all actives have a fitted effect of over 65% in size). The essentials:
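Using 20nM recombinant human CYP3A4 in potassium phosphate (200mM), substrate Luciferin-PPXE at 25uM, luminescent luciferin detection followed a 60-min RT NADPH reaction; data scaled to 57 uM ketoconazole.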
In general terms: In qHTS, concentration-response curves come from the screen itself.

The nature of experiment [11]: Confirmation and Secondary Assay for Modulators of Hemoglobin Beta Chain Splicing at IVS2 654 locus (AID 910; active = well fitted curve in the direction sought with a large enough effect; an effect the other way counts as inactive or inconclusive;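 note: HeLa cells stably carrying EGFP split by mutant beta-globin IVS2-654 intron; per-well total GFP intensity by laser scanning cytometry after 2-day treatment; % of control where 0% means no effect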). The essentials: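 Readout: per-well total peak green fluorescence (488 nm ex, 500–520 nm em) from objects 5–250 µm, reflecting correct splicing of an EGFP-654 reporter. Compounds were applied for 2 days at 37 °C to overnight-plated HeLa EGFP-654 cells; controls were DMSO and 500 nM IVS2-654 PNA.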

Experiment [12] is described as follows: Confirmation and Secondary Assay for Modulators of Hemoglobin Beta Chain Splicing at IVS2 705 locus (AID 930; active = well fitted curve in the direction sought with a large enough effect; an effect the other way counts as inactive or inconclusive;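 note: HeLa cells stably expressing the EGFP-705 splicing reporter; GFP fluorescence per well restored by corrected splicing of the IVS2-705 intron in EGFP; % of control where 0% means no effect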). The essentials:
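Fluorescence gain (488 nm laser, 500-520 nm PMT) reflects restored correct splicing of a mutant IVS2-705 intron inside EGFP in stably transfected HeLa cells after 2-day compound treatment.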

Experiment [13] deals with Ubiquitin carboxyl-terminal hydrolase 1 (Homo sapiens) (UniProt O94782). The experiment in a line: Inhibitors of USP1/UAF1: Pilot qHTS (AID 504865; active = well fitted curve in the direction sought with a large enough effect; an effect the other way counts as inactive or inconclusive; note: nearly all actives have a fitted effect of over 35% in size; note: potency is the fitted concentration of half-maximal effect). The essentials: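 Kinetic fluorescence assay: 1nM USP1/UAF1, 15 min compound preincubation, then 150nM Ub-Rho; 480/540 nm.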
Sequence of Ubiquitin carboxyl-terminal hydrolase 1 (Homo sapiens) (O94782 whole entry, looked up): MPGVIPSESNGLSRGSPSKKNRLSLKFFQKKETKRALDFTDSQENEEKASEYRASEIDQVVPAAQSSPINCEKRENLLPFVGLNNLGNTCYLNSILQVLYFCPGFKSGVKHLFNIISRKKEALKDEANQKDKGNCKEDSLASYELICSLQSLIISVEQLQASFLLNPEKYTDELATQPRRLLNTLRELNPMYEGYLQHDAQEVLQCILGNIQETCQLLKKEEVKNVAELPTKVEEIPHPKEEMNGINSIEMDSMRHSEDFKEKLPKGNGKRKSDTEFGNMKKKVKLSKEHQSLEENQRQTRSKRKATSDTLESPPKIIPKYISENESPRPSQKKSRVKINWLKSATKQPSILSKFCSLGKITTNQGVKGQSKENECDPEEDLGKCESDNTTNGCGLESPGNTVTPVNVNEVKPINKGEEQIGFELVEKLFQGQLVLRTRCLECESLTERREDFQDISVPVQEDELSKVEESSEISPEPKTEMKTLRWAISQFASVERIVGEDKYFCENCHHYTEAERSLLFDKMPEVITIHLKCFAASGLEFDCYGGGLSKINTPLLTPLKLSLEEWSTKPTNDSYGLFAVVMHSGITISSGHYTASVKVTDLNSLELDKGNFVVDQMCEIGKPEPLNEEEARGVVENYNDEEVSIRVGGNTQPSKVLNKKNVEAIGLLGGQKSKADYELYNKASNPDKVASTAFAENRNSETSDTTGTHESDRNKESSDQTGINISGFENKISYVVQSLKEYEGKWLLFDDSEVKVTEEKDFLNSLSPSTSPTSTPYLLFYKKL
Experiment [14] is described as follows: Primary qHTS for small molecule stabilizers of the endoplasmic reticulum resident proteome: Secreted ER Calcium Modulated Protein (SERCaMP) assay (AID 1508630; active = well fitted curve in the direction sought with a large enough effect; an effect the other way counts as inactive or inconclusive; note: % is set by controls: 0 for no effect and ±100 for the full control effect). The essentials:
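The SH-SY5Y reporter protocol was run at 3 concentrations up to 38.3 uM (primary) or 11 concentrations (follow-up): 16 h compound, 100 nM thapsigargin for 4 h, then extracellular luciferase luminescence.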

Experiment [15] concerns the target Cytochrome P450 2C9 (Homo sapiens) (UniProt P11712). The experiment in a line: qHTS Assay for Inhibitors and Substrates of Cytochrome P450 2C9 (AID 883; active = well fitted curve in the direction sought with a large enough effect; an effect the other way counts as inactive or inconclusive; note: potency is the fitted concentration of half-maximal effect; nearly all actives have a fitted effect of over 60% in size). The essentials: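 Turnover of Luciferin-H (100uM, KM) by 10nM human CYP2C9 was measured over 60 min at 37C with NADPH regeneration; inhibitors and some substrates reduce luminescence. Data normalized to sulphaphenazole 57uM.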

In experiment [16] the target is Cytochrome P450 3A4 (Homo sapiens) (UniProt P08684). Briefly: qHTS Assay for Inhibitors and Substrates of Cytochrome P450 3A4 (AID 884; active = well fitted curve in the direction sought with a large enough effect; an effect the other way counts as inactive or inconclusive; note: potency is the fitted concentration of half-maximal effect; nearly all actives have a fitted effect of over 50% in size). The essentials:
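Luminescent readout of luciferin produced by CYP3A4 (20 nM) dealkylation of Luciferin-PPXE, 25 uM (its KM). NADPH-driven reaction ran 60 min at RT after 10 min compound preincubation; data scaled to 57 uM ketoconazole as 100% inhibition.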

The target in experiment [17] is Cytochrome P450 2C19 (Homo sapiens) (UniProt P33261). Briefly: qHTS Assay for Inhibitors and Substrates of Cytochrome P450 2C19 (AID 899; active = well fitted curve in the direction sought with a large enough effect; an effect the other way counts as inactive or inconclusive; note: potency is the fitted concentration of half-maximal effect; nearly all actives have a fitted effect of over 60% in size). The essentials:
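Reactions contain 5nM enzyme, 10uM Luciferin-H EGE (KM) and 50mM KPO4; compound preincubates 10 min at 37C, NADPH regeneration starts turnover for 60 min. Luminescence after detection reagent gives activity.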

Unmarked numbers belong to inactive results. Results filed as inconclusive are left out. Calls of active or inactive are those of the source. Unless noted, calls come from the whole dose curve; as a rule, active = well fitted curve in either direction with a large enough effect (not every such curve was filed as active); inconclusive = small, poorly fitted or top-dose-only effect, or another doubt; inactive = flat fitted curve, though single readings scatter.

Sequence of Cytochrome P450 3A4 (Homo sapiens) (P08684 whole entry, looked up): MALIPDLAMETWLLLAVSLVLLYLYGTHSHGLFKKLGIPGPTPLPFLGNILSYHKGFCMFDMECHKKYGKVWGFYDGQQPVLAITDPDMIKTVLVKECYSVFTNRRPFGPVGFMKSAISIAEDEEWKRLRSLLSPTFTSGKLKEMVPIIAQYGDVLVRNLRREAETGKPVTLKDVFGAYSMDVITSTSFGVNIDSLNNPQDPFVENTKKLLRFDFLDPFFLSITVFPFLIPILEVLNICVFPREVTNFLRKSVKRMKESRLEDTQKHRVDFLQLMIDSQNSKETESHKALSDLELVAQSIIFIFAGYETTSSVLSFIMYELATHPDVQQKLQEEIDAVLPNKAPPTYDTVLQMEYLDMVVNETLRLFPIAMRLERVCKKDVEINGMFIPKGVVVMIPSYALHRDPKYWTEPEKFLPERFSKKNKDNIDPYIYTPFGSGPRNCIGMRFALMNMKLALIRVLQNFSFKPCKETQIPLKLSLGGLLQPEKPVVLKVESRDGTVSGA
Sequence of Lysosomal acid glucosylceramidase (Homo sapiens) (P04062 whole entry, looked up): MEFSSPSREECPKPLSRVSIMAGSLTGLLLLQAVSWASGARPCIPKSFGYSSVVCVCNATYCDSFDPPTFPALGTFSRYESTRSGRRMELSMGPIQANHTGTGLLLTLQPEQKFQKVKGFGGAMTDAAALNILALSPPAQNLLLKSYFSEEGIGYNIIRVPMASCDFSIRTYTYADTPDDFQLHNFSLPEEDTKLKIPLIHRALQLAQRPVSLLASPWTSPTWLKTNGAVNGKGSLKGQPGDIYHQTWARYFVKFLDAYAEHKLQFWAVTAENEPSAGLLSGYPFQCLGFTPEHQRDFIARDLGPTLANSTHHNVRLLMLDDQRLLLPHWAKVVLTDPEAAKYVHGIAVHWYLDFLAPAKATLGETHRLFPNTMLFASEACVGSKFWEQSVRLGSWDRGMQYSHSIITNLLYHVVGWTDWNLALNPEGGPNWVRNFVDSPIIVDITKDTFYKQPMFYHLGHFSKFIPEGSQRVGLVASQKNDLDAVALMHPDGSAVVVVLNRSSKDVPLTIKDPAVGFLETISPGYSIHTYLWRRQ
Sequence of Cytochrome P450 2C9 (Homo sapiens) (P11712 whole entry, looked up): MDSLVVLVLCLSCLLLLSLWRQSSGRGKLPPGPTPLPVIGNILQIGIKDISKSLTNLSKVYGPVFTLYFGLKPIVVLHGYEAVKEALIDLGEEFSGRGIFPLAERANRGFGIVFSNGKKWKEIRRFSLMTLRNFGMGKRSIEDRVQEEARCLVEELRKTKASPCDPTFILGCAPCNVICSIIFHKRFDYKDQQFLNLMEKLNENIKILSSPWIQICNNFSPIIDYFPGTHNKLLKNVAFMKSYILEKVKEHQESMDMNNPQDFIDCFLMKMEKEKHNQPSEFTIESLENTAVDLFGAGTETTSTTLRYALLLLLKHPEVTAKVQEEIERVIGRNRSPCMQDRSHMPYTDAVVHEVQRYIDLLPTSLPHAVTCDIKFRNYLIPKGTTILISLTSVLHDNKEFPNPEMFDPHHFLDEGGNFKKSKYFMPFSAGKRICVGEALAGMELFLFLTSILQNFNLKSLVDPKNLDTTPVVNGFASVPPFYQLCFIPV
Sequence of Cytochrome P450 2C19 (Homo sapiens) (P33261 whole entry, looked up): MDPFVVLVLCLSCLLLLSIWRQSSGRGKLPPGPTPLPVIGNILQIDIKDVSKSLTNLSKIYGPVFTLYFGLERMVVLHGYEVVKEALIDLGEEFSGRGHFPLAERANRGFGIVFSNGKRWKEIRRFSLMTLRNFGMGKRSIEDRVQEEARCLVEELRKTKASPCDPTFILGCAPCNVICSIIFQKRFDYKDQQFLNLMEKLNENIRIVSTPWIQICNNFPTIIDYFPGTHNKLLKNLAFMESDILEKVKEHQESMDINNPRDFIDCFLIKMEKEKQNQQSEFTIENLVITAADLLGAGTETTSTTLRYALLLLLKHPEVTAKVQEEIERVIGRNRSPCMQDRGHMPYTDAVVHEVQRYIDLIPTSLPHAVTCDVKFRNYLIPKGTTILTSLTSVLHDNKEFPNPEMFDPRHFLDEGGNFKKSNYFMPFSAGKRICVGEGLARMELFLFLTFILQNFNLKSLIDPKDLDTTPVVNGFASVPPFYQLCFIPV

`COc1ccc2[nH]cc(CCNc3nc(-c4ccccc4CN(C)C)nc4ccccc34)c2c1`: the Potency is > 11.4 µM in [1], 25.1 µM (active) in experiment [3], > 46 µM in [6] and > 46 µM in experiment [7]. Further, the figures for the activity change, negative = inhibition in experiment [2] and in [4] were -0.774% and -26.8%, respectively. The activity, negative = inhibition in [5] is 4.15%. Further, the Potency entry in experiment [8], in [9], in [10], in experiment [11] and in experiment [13] was “inactive” in each case. Moreover, the call in experiment [12] and in experiment [14] was inactive.

Turning to `CCC(=O)O[C@@H]1CC(=O)O[C@H](C)C/C=C/C=C/[C@@H](O)[C@H](C)C[C@H](CC=O)[C@H](OC2O[C@H](C)[C@@H](O[C@H]3C[C@@](C)(O)[C@@H](OC(=O)CC)[C@H](C)O3)[C@H](N(C)C)[C@H]2O)[C@H]1OC` (stereo partly drawn), the result in experiment [14] was inactive.

As to `O=c1c(-c2ccc(F)cc2)nc2cncnc2n1C1CC1`, the Potency is > 11.4 µM in [1], 0.158 µM (active) in experiment [3], > 9.22 µM in [6] and > 46 µM in experiment [7]. For the same compound, the activity change, negative = inhibition was -6.77% in experiment [2] and 2.7% in experiment [4]. Also, the activity, negative = inhibition in [5] was -6.49%. For the same compound, the Potency result in experiment [8] was “inactive”. Moreover, in experiment [14], the outcome was inactive.

For `COc1cccc(-c2cncnc2NCCc2cnc[nH]2)c1`, the Potency in [1] is > 11.4 µM; in experiment [3], 0.398 µM (active); in experiment [6], > 46 µM; in experiment [7], > 46 µM; in [15], 0.251 µM (active); in experiment [16] it was 0.631 µM (active). For the same compound, the figures for the activity change, negative = inhibition in experiment [2] and in experiment [4] were -20.9% and -4.17%, respectively. For the same compound, the activity, negative = inhibition in experiment [5] was -17%. The Potency entry in [8], in experiment [9], in [10], in [11] and in [13] was “inactive” throughout. Besides, the call in experiment [12] and in [14] was inactive.

With `N#Cc1cccc(-c2nc(NCc3ccccc3)c3ccccc3n2)c1`, the Potency in experiment [1] was > 11.4 µM; in [3], 0.398 µM (active); in [6], > 46 µM; in [7] it was > 46 µM; in experiment [17], 6.31 µM (active); in experiment [13], 15.8 µM (active). The activity change, negative = inhibition was -14.6% in experiment [2] and -13.5% in experiment [4]. For the same compound, the activity, negative = inhibition in experiment [5] is -8.06%. Besides, the Potency entry in experiment [8] and in experiment [10] was “inactive” throughout. The result in [14] was inactive.

`CC(=O)NCCNc1ncnc2ccc(-c3ccc(C(=O)N(C)C)cc3)cc12`: the Potency is > 11.4 µM in [1], 25.1 µM (active) in [3], > 46 µM in experiment [6] and > 46 µM in experiment [7]. Besides, the results for the activity change, negative = inhibition in experiment [2] and in [4] were -14.6% and -1.21%, respectively. The activity, negative = inhibition in experiment [5] was -0.482%. Also, the Potency result in [8], in experiment [9], in [11] and in experiment [13] was “inactive” in each case. The outcome in experiment [12] and in [14] was inactive.

With `O=c1c(-c2ccccc2)nc2cncnc2n1C1CC1`, the Potency was > 11.4 µM in experiment [1], 2 µM (active) in experiment [3], > 9.22 µM in experiment [6] and > 46 µM in [7]. Further, the values for the activity change, negative = inhibition in [2] and in experiment [4] were -14.9% and 6.76%, respectively. Further, the activity, negative = inhibition in experiment [5] was 8.37%. In [8], the Potency entry is “inactive”. In experiment [14], the result was inactive.

As to `O=c1c(-c2ccccc2)nc2cncnc2n1Cc1ccccc1Cl`, the Potency in [1] was > 11.4 µM; in experiment [3], 2 µM (active); in [6], > 9.22 µM; in experiment [7], > 46 µM. Also, the figures for the activity change, negative = inhibition in experiment [2] and in [4] were 1.43% and -6.41%, respectively. For the same compound, the activity, negative = inhibition in [5] is 5.03%. In addition, in experiment [8], the Potency result was “inactive”. Further, in experiment [14], the outcome was inactive.
